TDP1 cell CPT: qHTS for Inhibitors of human tyrosyl-DNA phosphodiesterase 1 (TDP1): qHTS in cells in presence of CPT; chicken DT40 Tdp1-/-;hTDP1 cells + 20 nM CPT, ATP luminescence, 48 h; Potency, µM (titrated, usually from 46.2 µM), hits mostly inhibitors; 12% of 420,000 active; AID 686979, 2013; further: nearly all actives have a fitted effect of over 55% in size
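Chicken DT40 Tdp1-/- cells stably complemented with human TDP1 were seeded at 400 cells/well in medium containing 20 nM camptothecin, exposed to pin-transferred compounds, and grown at 37 °C for at least 48 hr. Viability was read as ATP luminescence.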
HT1080 IDH1KD tx: qHTS for induction of synthetic lethality in tumor cells producing 2HG: qHTS for the HT-1080-IDH1KD cell line | HT-1080 IDH1 knockdown viability, ATP luminescence, 48 h | Potency, µM (series often up to 46.1 µM), most hits filed as cytotoxic | 2% of 360,000 active
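Viability of IDH1-knockdown HT-1080 fibrosarcoma cells was assessed by CellTiter-Glo after 48 h at 37 °C with titrated compound; concentration-effect curves were classified by fit quality and response size.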
IL-1B inflam inh: qHTS for Inhibitors of Inflammasome Signaling: IL-1-beta AlphaLISA Primary Screen; THP-1 LPS/ATP IL-1B secretion, AlphaLISA, 16 h; hits give low values; AID 743279, 2014; 4.7% of 360,000 active; activity change, % at 57.5 µM; in the data active means activity change below about -50%; inconclusive means mostly about -30% to -49%
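THP-1 cells pretreated 1 hr with compounds (up to 57.5 uM final), then stimulated with LPS (250 ng/mL final) plus ATP (1.25 mM final); secreted IL-1B measured by AlphaLISA after 16 hr, decreased signal indicating inhibition.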
ELG1 repair inh: qHTS screen for small molecules that inhibit ELG1-dependent DNA repair in human embryonic kidney (HEK293T) cells expressing luciferase-tagged ELG1. HEK293T ELG1-luciferase reporter, luminescence, 16 h; DNA damage induced by 5-fluorouridine. Potency, µM (series often up to 46.1 µM), most hits filed as inhibitors. 2.3% of 330,000 active; further: nearly all actives have a fitted effect of over 55% in size
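Luminescence from the luciferase reporter, measured 30 min after ONE-Glo reagent at room temperature, was the read-out. Beforehand, 2,000 cells per well were exposed for 16 hr at 37 °C to 5-fluorouridine together with compound or vehicle.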
TDP1 cell noCPT: qHTS for Inhibitors of human tyrosyl-DNA phosphodiesterase 1 (TDP1): qHTS in cells in absence of CPT. DT40 Tdp1-/- hTDP1 cells, no CPT, ATP luminescence, 48 h. Potency, µM (top dose mostly 46.2 µM), usual class: inhibitors. 15% of 420,000 active; further: nearly all actives have a fitted effect of over 55% in size
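Stably hTDP1-transfected Tdp1-null chicken DT40 cells were treated with library compounds minus camptothecin and grown for at least 48 hr at 37 °C, after which cellular ATP was quantified by luminescence.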
HT1080NT lethal: qHTS for induction of synthetic lethality in tumor cells producing 2HG: qHTS for the HT-1080-NT fibrosarcoma cell line | 1.6% of 360,000 active | HT-1080-NT fibrosarcoma viability, CellTiter-Glo ATP luminescence, 48 h | Potency, µM (series often up to 46.1 µM), usual class: cytotoxic;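 further: NT is the 2HG producing partner of a matched IDH1 knockdown line; nearly all actives have a fitted effect of over 55% in size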
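A 48-hour cytotoxicity screen used HT-1080-NT cells plated 2 hours before compound delivery. ATP-based CellTiter-Glo luminescence measured viability, normalized to DMSO and no-cell controls.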
A number is an active result; – = inactive; ? = inconclusive; · = no result given. Compounds with a hit are over-represented: about 19% of the library has one in this group of screens. Unless noted, the call rests on the fitted dose curve; in most records, active means well fitted curve in the direction sought with a large enough effect; inconclusive means small, poorly fitted or top-dose-only effect, or another doubt; inactive means no such curve, though single readings can be large; an effect the other way counts as inactive or inconclusive.

SMILES	TDP1 cell CPT	HT1080 IDH1KD tx	IL-1B inflam inh	ELG1 repair inh	TDP1 cell noCPT	HT1080NT lethal
Cc1ccc(S(=O)(=O)N(C)C[C@@H]2Oc3ccc(NS(=O)(=O)c4ccccc4)cc3CC(=O)N([C@@H](C)CO)C[C@H]2C)cc1	?	–	–	·	?	–
Cc1ccccc1N=CC1=C(O)c2ccccc2C1=O	?	?	–	?	16µM	?
CCOC(=O)c1c(CSC(=N)N)n(-c2ccccc2)c2cc(Br)c(OC(C)=O)cc12	?	?	·	?	18µM	?
Cc1ccccc1C(=O)N1CCN(C(c2ccccc2)c2ccccc2)CC1	?	–	–	?	23µM	–
COc1ccc(C2=C(C)C(=O)N(Cc3ccc(C(=O)Nc4cccc(F)c4)cc3)S2(=O)=O)cc1	21µM	·	·	·	23µM	·
CCOc1ccccc1NC(=O)N1CCC(NC(=O)c2ccccc2C)CC1	–	–	–	–	–	–
CC(C)/C=C(/C(=O)c1ccc(Cl)cc1Cl)n1cncn1	?	–	-71.4	–	20.6µM	–
CCOc1ccc(C(=O)Nc2ccc(S(=O)(=O)N(Cc3ccccc3)c3ccccc3)cc2)cc1	5.8µM	·	·	·	5.17µM	·
O=C(c1ccco1)N1CCN(Cc2cccc3ccccc23)CC1	8.2µM	–	–	?	?	–
CC(NC(=O)CCNC(=O)c1ccco1)c1ccccc1 (stereo not given)	–	–	–	–	–	–
CCOc1ccc(-n2c(=O)c3sccc3n(Cc3cccc([N+](=O)[O-])c3)c2=O)cc1	?	–	–	–	?	–
COCCNC(=O)C1(C)CCCN(C(=O)c2ccccc2)C1 (stereo not given)	–	–	–	·	–	–
Cc1cc(C)cc(S(=O)(=O)c2cn(C)c3cc(N4CCCC4)c(F)cc3c2=O)c1	–	·	·	·	–	·
CC1=C(C(=O)N2CCOCC2)CC(CC(=O)NCCN2CCOCC2)C(=O)N1Cc1ccc(C(C)(C)C)cc1 (stereo not given)	–	–	–	·	–	–
O=C1c2ccccc2C(c2nnnn2-c2ccc3c(c2)OCCO3)N1Cc1cccc(F)c1 (stereo not given)	?	–	–	·	16.4µM	–
NC/C=C/C(=O)O	–	·	·	·	–	·
Cc1cc(C)nc(Nc2nc(C(N)CCc3ccccc3)cs2)n1 (stereo not given)	?	?	–	·	21µM	?
CN(Cc1cnc2nc(N)nc(N)c2n1)c1ccc(C(=O)NC(CCC(=O)O)C(=O)O)c2ccccc12 (stereo not given)	0.092µM	0.0058µM	–	·	0.0517µM	?
CCc1nc(Nc2ccccc2OC)c2oc3ccccc3c2n1	?	–	-54	–	?	–
CCNC(=O)CC1C(=O)N(CC)C(=S)N1NC(=O)c1ccc(Cl)cc1 (stereo not given)	–	–	–	–	–	–
COc1ccc2[nH]c3c(c2c1)CCN1C(=O)C(CC(=O)NCCC2=CCCCC2)C[C@H](C(=O)N2CCOCC2)[C@@]31CCC1CCCC1 (stereo not given in full)	–	–	–	–	–	–
COc1ccc(NC(=O)CNC(=O)Cn2ccc3ccccc3c2=O)cc1OC	–	·	·	·	–	·
Cc1oc(-c2ccccc2)nc1CNC(=O)Nc1ccccc1	–	·	·	·	?	·
COCCn1c(SCC(=O)N2CCC(C)CC2)nc2ccccc2c1=O	?	–	–	–	?	–
CC(=O)Nc1ccc(N2CCC(C)CC2)c([N+](=O)[O-])c1	–	–	–	?	–	?
SMILES	TDP1 cell CPT	HT1080 IDH1KD tx	IL-1B inflam inh	ELG1 repair inh	TDP1 cell noCPT	HT1080NT lethal
CCCCCC(=O)Nc1ccccc1N1CCN(c2ccccc2)CC1	?	–	-88	?	?	–
Cc1cccc(NC(=O)CSc2nnc(C)c(=O)n2N)c1C	–	–	–	–	–	–
Cc1ccc2oc(-c3cccc(NC(=O)c4ccc(N5CCC(C)CC5)c([N+](=O)[O-])c4)c3)nc2c1	18µM	·	·	·	7.3µM	·
COc1cccc(-c2c(C(=O)N/N=C/c3ccsc3)nnn2-c2nonc2N)c1	–	–	–	–	–	–
COc1ccc(CNC(=O)C[C@H]2C[C@H](C(=O)N3CCOCC3)[C@@]3(C)c4[nH]c5cc(-c6ccco6)ccc5c4CCN3C2=O)cc1OC	?	–	–	?	?	–
COc1ccc(-c2cc(C(F)F)n3ncc(C(=O)N4CCN(C)CC4)c3n2)cc1	–	–	?	7.3µM	–	–
O=c1[nH]c(=S)[nH]c2c1[C@H](CCc1cccc(Cl)c1)O[C@H](C1CCCC1)C2	–	?	–	·	?	?
CN(C)c1ccc(/C=C/c2ccnc3ccccc23)cc1	?	·	·	·	16µM	·
Cc1c(O)nc2ccccn2c1=O	–	–	-65	–	–	–
COc1cc(Nc2nnc(C)s2)c(Cl)cc1Cl	–	–	–	–	–	–
C[C@@H]1CN([C@H](C)CO)C(=O)CCCn2nncc2CO[C@H]1CN(C)S(=O)(=O)c1ccc(Oc2ccccc2)cc1	–	–	–	·	?	–
O=C(NCCN1CCOCC1)c1cc(Cl)ccc1Cl	–	–	–	–	–	–
CC(=O)c1cccc(S(=O)(=O)N2CCCC(c3nc4c(nnn4Cc4ccccc4Cl)c(=O)[nH]3)C2)c1 (stereo not given)	–	?	-70	?	–	–
CN(C)c1ccc(-c2nccc(NCc3cccs3)n2)cc1	21µM	·	·	·	23µM	·

Compound activity deposited in PubChem by National Center for Advancing Translational Sciences (NCATS).
